# Measured values taken from PubChem BioAssay AID372 (MTDP, 2006).
# The whole screen tested about 100,000 compounds, of which about 770 (0.77%) were called active. The entries come from a sample that favours actives as a whole. Unmarked numbers belong to inactive results. Rule as the data show it: active = inhibition above about 50%; inactive = the rest.
# Target: Gag-Pol polyprotein (Human immunodeficiency virus type 1 group M subtype B (isolate HXB2)) (UniProt P04585)
# Test: RNase H inhibition, HIV 1 Gag Pol polyprotein, FRET biochemical assay, screening (AID 372)
# Settings: HIV-1 RT RNase H, FRET RNA/DNA substrate fluorescence; at 10 µM; hits give high values
row,SMILES,inhibition
1,O=C(N/N=C\c1cc(Br)ccc1O)c1cnccn1,7%
2,CCc1ccc(-c2nc(-c3ccccn3)no2)cc1,15%
3,COc1cc(C)cc2oc(=O)c(Cc3ccccc3)c(C)c12,22%
4,CCOC(=O)c1ccc(Nc2cc(-c3ccccc3)ncn2)cc1,18%
5,CCOc1ccc2ccccc2c1/C=N/NC(=O)CN1CCOCC1,9%
6,O=C(COc1ccc(Br)cc1Cl)Nc1ccc2c(c1)OCO2,18%
7,Fc1ccc(CN2CCc3c([nH]c4ccccc34)C2)cc1,0%
8,CC(/C=C/c1ccccc1)=N/NS(C)(=O)=O,3%
9,Cc1ccc2oc(-c3ccc(NC(=O)c4ccc(Br)cc4)cc3)nc2c1,55% (active)
10,CCc1ccccc1NC(=O)c1ccc(CN2CCc3ccccc3C2)cc1,7%
11,CC1=C(C(=O)OCc2ccccc2)C(c2ccccc2Br)C2=C(CC(c3ccccc3)CC2=O)N1 (stereo unspecified),32%
12,COc1cccc(/C=C/c2nc3ccccc3c(=O)n2-c2cccc([N+](=O)[O-])c2)c1O,27%
13,O=C1C(=O)N(c2nc3ccccc3s2)C(c2ccccc2F)/C1=C(/O)c1ccccc1 (stereo unspecified),8%
14,COc1cc(C(=O)N/C(=C/c2ccco2)C(=O)Nc2ccccc2)cc(OC)c1OC,9%
15,CC(C)(C)N1C(=O)c2ccc(C(=O)c3ccc(C(=O)O)cc3)cc2C1=O,0%
16,CCOc1ccc(C(=O)NC(=S)Nc2ccc(Cl)cc2)cc1Cl,7%
17,CCN(CC)c1ccc(/C=C2/C(=O)NC(=O)N(Cc3ccco3)C2=O)c(OC)c1,45%
18,COc1cc(/C=N/NC(=O)COc2ccc(Cl)cc2Br)cc(Br)c1O,24%
19,Cc1ccc(NC(=O)c2ccc(Cl)c(Cl)c2)c([N+](=O)[O-])c1,1%
20,Cc1cccc(CSCc2nnc(NC(=O)Nc3ccc(Cl)cc3Cl)s2)c1,53% (active)
21,Oc1ccc(C=Nc2ccc(Cl)c(Cl)c2)cc1O,17%

row,SMILES,inhibition
1,Cc1cccc(C2(c3cccc(C)c3)CC2C(=O)Nc2cc([N+](=O)[O-])ccc2O)c1 (stereo unspecified),30%
2,Oc1c(Cl)cc(Cl)cc1/C=N/N=C/c1cc(Cl)cc(Cl)c1O,15%
3,O=C(Cn1cc(/C=C2/C(=O)NC(=S)N(c3ccccc3)C2=O)c2ccccc21)Nc1ccccc1,53% (active)
4,COc1ccc(/C=C2/SC(=O)N(CNc3ccccc3)C2=O)cc1,9%
5,Cc1ccc(S(=O)(=O)N(CC(O)CN(CC(C)C)CC(C)C)c2cccc(C)c2)cc1 (stereo unspecified),9%
6,CCCc1cc2c(-c3ccccc3)cc(=O)oc2cc1OCC(=O)O,9%
7,COc1cccc(Nc2nc(-c3cc4cc(Br)ccc4oc3=O)cs2)c1,12%
8,COc1ccc(/C=C/C(=O)Nc2ncc(Cc3ccccc3Cl)s2)cc1,54% (active)
9,CCOC(=O)CNC(=O)c1cc(C(=O)OC)cc([N+](=O)[O-])c1,52% (active)
10,O=C(Nc1ccccc1Cl)c1ccc(N2C(=O)c3ccccc3C2=O)cc1,16%
11,O=C(/C=C/c1cccc([N+](=O)[O-])c1)Nc1ccc2oc(-c3ccccc3)nc2c1,31%
12,Cc1ccc(C)n1-c1ccccc1C(=O)O,15%
13,Oc1ccc(Nc2nc(-c3ccc(Br)cc3)cs2)cc1,21%
14,O=C(Cc1ccc(Cl)cc1)Nc1ccc2nn(-c3ccc(Cl)cc3)nc2c1,51% (active)
15,CC(=O)Nc1ccc(-c2nc(-c3ccccc3)c3cc(NC(C)=O)ccc3n2)cc1,8%
16,Cc1ccc(NC(=O)Cc2ccc(Br)cc2)cc1,14%
17,Cc1cccc(OCC(=O)Nc2cccc(-c3nc4ccccc4s3)c2)c1,9%
18,COc1cccc(C2/C(=C(\O)c3ccc(Cl)cc3)C(=O)C(=O)N2CCCCCC(=O)O)c1 (stereo unspecified),16%
19,COc1ccc(N(CC(=O)NCCSCc2ccc(Cl)cc2)S(C)(=O)=O)cc1Cl,38%
20,O=C(NC(=S)Nc1ccc(-c2nc3ccccc3o2)cc1)c1cccs1,55% (active)
21,O=C(Nc1ccc2c(c1)C(=O)c1ccccc1C2=O)c1ccccc1,15%

row,SMILES,inhibition
1,O=C(Nc1nccs1)c1sc2ccccc2c1Cl,7%
2,Cc1ccc(NC(=S)NC(=O)c2ccccc2Cl)cc1C,11%
3,CCOc1ccc(NC(=S)NC(=O)c2ccc(F)cc2)c([N+](=O)[O-])c1,7%
4,N#C/C(=C\c1cccc(Br)c1)c1nc(-c2cccc([N+](=O)[O-])c2)cs1,22%
5,COc1ccc(Cl)cc1NC(=O)C(=O)NCc1ccncc1,59% (active)
6,CC1=NN(c2ccccc2)C(=O)C1C(c1ccc([N+](=O)[O-])cc1)C1C(=O)N(c2ccccc2)N=C1C (stereo unspecified),4%
7,O=C(Nc1nccs1)c1ccc(N2C(=O)c3ccc([N+](=O)[O-])cc3C2=O)cc1,31%
8,Cc1ccc2nc(NNC(=O)CCC(=O)O)nc(-c3ccccc3)c2c1,15%
9,Cc1cc(/C=N/NC(N)=O)c(C)n1-c1cccc(Cl)c1,24%
10,COC(=O)c1sccc1NS(=O)(=O)c1ccc(OC)cc1,0%
11,Cc1ccc(NC(=O)/C=C/c2ccc3c(c2)OCO3)c(C)c1,10%
12,O=C(Nc1ccc(-c2nc3ccc(NC(=O)c4ccccc4[N+](=O)[O-])cc3[nH]2)cc1)c1ccccc1[N+](=O)[O-],13%
13,Cc1cccc(NC(=O)/C(C#N)=C\c2cc(C)n(-c3ccc(C)c(C)c3)c2C)c1,10%
14,Cc1cc(-c2ccc(C=C3C(=O)N(C)C(=O)N(C)C3=O)o2)c([N+](=O)[O-])cc1C,6%
15,CCC(C)c1ccc(NC(=O)Cc2ccccc2OC)cc1 (stereo unspecified),52% (active)
16,CCCCN1C(=O)c2cccc3c(Cl)ccc1c23,44%
17,O=C(Cc1ccc(Cl)cc1)Nc1ccc2oc(-c3cccc(Br)c3)nc2c1,49%
18,Cc1ccc2cccc(OS(=O)(=O)c3ccc(Cl)c(C)c3Cl)c2n1,52% (active)
19,COc1ccc(C(=O)NC(NC(=S)Nc2sc3c(c2C(N)=O)CCCC3)C(Cl)(Cl)Cl)cc1 (stereo unspecified),11%
